From PubChem
AMA1-RON2 inh – disrupts binding of P. falciparum AMA1 to RON2. Potency, µM (top dose mostly 58.2 µM), inactives show top-dose activity change, negative = inhibition, usual class: inhibitors. 0.2% of 360,000 active. AlphaScreen AMA1-biotinylated RON2 peptide binding;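 also: 0% = vehicle wells and -100% = peptide control; nearly all actives have a fitted effect of over 45% in size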
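AMA1 (3D7) with his tag at 25 nM final met compounds first, then biotinylated RON2 peptide at 25 nM; detection used donor plus acceptor beads, 10 µg/mL apiece, read by AlphaScreen after 30 min at room temperature.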
Pf growth 48h – inhibits P. falciparum growth in the first generation, 48 h; P. falciparum luciferase growth in erythrocytes, 48 h; Potency, µM (doses to about 28.7 µM), inactives show at the top dose activity change, negative = inhibition, usual class: inhibitors; 5.9% of 310,000 active; AID 504832; also: % is scaled to controls: 0 for no effect and ±100 for the full control effect
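Luciferase-expressing parasites in RBCs, 2% Hct / 0.1% parasitemia final; RPMI 1640 + 0.5% Albumax; 37 C, 5% CO2, one generation; luminescence read-out, lower signal = inhibition.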
Pf growth 96h – P. falciparum growth inhibition at 96 hours; AID 504834; Potency, µM (doses to about 28.7 µM), for the others: top-dose activity change, negative = inhibition, actives largely listed as inhibitors; P. falciparum luciferase reporter growth, 96 h; 6.9% of 320,000 active; also: % is scaled to controls: 0 for no effect and ±100 for the full control effect
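Parasite growth measured via integrated firefly luciferase reporter in P. falciparum. Infected erythrocytes at 2% hematocrit, 0.05% parasitemia final were treated 96 hours at 37 C under 5% CO2, and luminescence was read.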
SARS PLpro yeast – SARS-CoV PLP inhibition in yeast. S. cerevisiae expressing SARS-CoV PLpro, growth rescue. Potency, µM (series often up to 32.9 µM), inactives show at the top dose activity, positive = growth rescue, actives largely listed as activators. 0.19% of 330,000 active; calls by dose curve; also: 0% is about no effect; nearly all actives have a fitted effect of over 55% in size
Numbers without * were called inactive; ? = inconclusive; nt = no result given; [ ] = remark or other dose. Shown are actives, neighbours in structure and some others; about 9.4% of the full set was active somewhere. Unless noted, calls follow the shape of the dose curve; as a rule, active = well fitted curve in the direction sought with a large enough effect; inconclusive = small, poorly fitted or top-dose-only effect, or another doubt; inactive = no such curve, though single readings can be large; an effect the other way counts as inactive or inconclusive. Potency is read from the fitted curve at half-maximal effect.

SMILES	AMA1-RON2 inh	Pf growth 48h	Pf growth 96h	SARS PLpro yeast
COc1ccc(C(CNC(=O)C(C)Oc2ccc(Br)cc2)N2CCCC2)cc1 (stereo not drawn)	-10%	12µM*	?	2%
O=C(CCC(=O)Nc1nnc(C2CCCCC2)s1)NCc1cccs1	-8%	20%	10µM*	9%
OC(COc1ccc2c(c1)CCC2)CN1CCN(c2ccccc2F)CC1 (stereo not drawn)	-10%	?	nt	0%
CCOC(=O)C(C(=O)Nc1cccc(C)n1)C1CCCCC1 (stereo not drawn)	-14%	nt	nt	0%
Cc1cc2nc(-c3ccc(SCc4ccc(C#N)cc4)nc3)[nH]c2cc1C	1%	?	7.4µM*	-5%
CC(=O)N(C(C)=O)c1nc(-c2ccccc2)cn1/N=C/c1cccc([N+](=O)[O-])c1	6%	?	?	0%
CC1(c2ccccc2)NC(=O)N(CC(=O)N(c2ccccc2)C2CCS(=O)(=O)C2)C1=O (stereo not drawn)	-2%	nt	nt	-2%
CCCn1c(C(C)NC(=O)c2ccccc2)n[nH]c1=S (stereo not drawn)	28%	?	?	0%
C=CCN(c1cccc(C(F)(F)F)c1)S(=O)(=O)c1cccc(C(=O)OCC(=O)NCCC)c1	-1%	?	13µM*	13%
CC(Oc1ccc(Br)cc1)C(=O)Nc1nc(-c2ccccn2)cs1 (stereo not drawn)	29%	7.4µM*	3.7µM*	-2%
Cc1ccc(CSCC(=O)Nc2cc(S(=O)(=O)N3CCOCC3)ccc2OC(C)C)cc1	-5%	10µM*	6.6µM*	2%
Cc1cccc(-n2ccnc2SCC(=O)Nc2nnc(C)s2)c1	1%	nt	?	6%
Cc1ccc(C)c(N2CCN(C(=O)c3ccc(CS(=O)Cc4ccc(Cl)cc4)o3)CC2)c1 (stereo not drawn)	6%	19%	33%	-10%
COC(=O)c1scc(S(=O)(=O)c2ccccc2)c1N	-6%	-7%	-50%	2%
CC1CCCC(C)N1C(=O)COC(=O)Cc1ccc(Cl)cc1 (stereo not drawn)	16%	?	-10%	1%
COc1ccc(C(=O)NCc2ccccc2CN2CCCC2)cc1S(=O)(=O)Nc1ccc(C)cc1	-5%	10µM*	4.1µM*	1%
COc1ccc(Cl)cc1NC(=O)COC(=O)Cc1cccs1	-9%	39%	13%	-8%
CC(=O)c1cccc(NC(=O)c2ccc3c(c2)CCN3S(=O)(=O)c2ccccc2)c1	6%	?	12µM*	-4%
O=C(C=Cc1ccccc1)NCCNC(=O)C=Cc1ccccc1	17%	nt	nt	nt
Cc1[nH]n2cnnc2c(=O)c1Br	-4%	4%	53%	-1%
CCn1c(SCC(=O)Nc2c(C)n(C)n(-c3ccccc3)c2=O)nnc1-c1cccc(C)c1	5%	-3%	?	-2%
O=C(CCCCCN1C(=O)[C@@H]2Cc3ccccc3CN2C1=O)N[C@@H](Cc1ccc(O)cc1)C(=O)O	14%	-5%	16%	10%
CCN(CC)c1ccc(NC(=O)c2ccc(Br)o2)c(C)c1	?	7.4µM*	nt	-2%
COc1ccc(CCn2c(O)c(C=NCCCO)c(=O)[nH]c2=O)cc1OC	0%	?	-14%	-3%
COc1ccccc1NC(=O)Cc1noc(CN(C)Cc2cccs2)n1	9%	-22%	5.9µM*	2%
SMILES	AMA1-RON2 inh	Pf growth 48h	Pf growth 96h	SARS PLpro yeast
CCC1Sc2ccc(S(=O)(=O)N3CCN(c4ccccc4)CC3)cc2NC1=O (stereo not drawn)	-4%	?	10µM*	-2%
CNC[C@H](CC1CCCCC1)NC[C@H](Cc1ccccc1)NCCC12CC3CC(CC(C3)C1)C2	47%	?	2.1µM*	-7%
COc1ccc(C(c2c(NC(=O)c3ccccc3)sc(C)c2C)N2CCN(CCO)CC2)cc1 (stereo not drawn)	-1%	?	?	10%
O=C1/C(=C/c2cccs2)Cc2ccccc21	7%[11.6 µM]	23%	-26%	-25%
Cc1cccc(S(=O)(=O)N2CCN(Cc3ccc4c(c3)OCO4)CC2)c1	-16%	16%	0.74µM*	3%
O=C(NCCCN1CCCC1)c1cccc(N2CCCC2=O)c1	-3%	-19%	?	23%
CC(c1ccccc1)n1c(SCC(=O)N2CC(=O)Nc3ccccc32)nc2ccccc2c1=O (stereo not drawn)	17%	13µM*	5.2µM*	2%
CN1CCN(CCCN2c3ccccc3Sc3ccc(C(F)(F)F)cc32)CC1	?	10µM*	9.3µM*	-3%
Nc1c(C(=O)c2ccccc2)oc2ccc(Br)cc12	14%	159%	?	-20%
COc1ccc(CCNC(=O)Cn2cccc2C(=O)c2ccccc2)cc1OC	0%	3%	-2%	-3%
CC(=O)Nc1ccc(SC[C@H](CC(C)C)N2CCN(CC(C)C)CCC2=O)cc1	0%	?	?	-2%
COc1ccc(-c2noc(C)c2-c2ccc3ccccc3n2)c(O)c1	-20%	12µM*	15µM*	-18%
CCOC(=O)c1[nH]c(C)c(C(=O)Nc2ccc(C)c(C)c2)c1C	-4%	nt	5.9µM*	-9%
CCN1CCCc2cc(CN(CCN3CCOCC3)C(=S)Nc3ccc(OC)cc3)ccc21	-7%	-11%	5.9µM*	-2%
C=CCNC(=O)c1cc2c(=O)n3cc(C)ccc3nc2nc1NCC1CCCO1 (stereo not drawn)	nt	8%	4.1µM*	22%
Cc1ccc(C(C)n2cc(C(=O)NCc3cccnc3)nn2)cc1 (stereo not drawn)	0%	nt	7%	-5%
CC1(C)Cc2cccc(OCC(=O)N3CCN(c4ccccc4F)CC3)c2O1	-2%	?	?	-4%
Cc1cc(C)n(C(=O)CCC(=O)Nc2ccc(C)c(C)c2)n1	-1%	nt	12µM*	12%
COC(=O)C1=COC(C)C2CN3CCc4c([nH]c5cc(OC)c(OC)cc45)C3CC12 (stereo not drawn)	-9%	?	0.83µM*	-1%
N#CC1=C(N)NC(SCC(=O)c2ccc(Br)cc2)=C(C#N)C12CCCCC2	-4%	?	15µM*	-82%
COc1ccc(C)cc1NC(=O)Nc1ccc(Br)cn1	-3%	nt	28%	6%
O=c1cc(-c2ccccc2)[nH]c2cc(Cl)ccc12	-10%	4.7µM*	8.3µM*	-1%
COc1ccc(S(=O)(=O)N2CCN(C(=S)NCCc3ccccc3)CC2)cc1	-16%	4.1µM*	?	-9%
O=[N+]([O-])c1ccccc1/C=N/N1CCN(c2ccncc2S(=O)(=O)N2CCCCC2)CC1	-3%[11.6 µM]	12µM*	2.3µM*	-58%
Cc1cccc(C)c1OCC(=O)Nc1ccc2c(c1)OCCO2	0%	27%	12µM*	-4%
O=C(COc1ccc(Cl)cc1)N1CCN(c2ccc([N+](=O)[O-])c(N3CCCCC3)c2)CC1	-27%	?	10µM*	-1%
Cc1cc(Cl)c(S(=O)(=O)NCC2CCCO2)cc1OCC(=O)NC1CCCCC1 (stereo not drawn)	-2%	nt	5.9µM*	-2%
CNC(=S)N/N=C(\C)c1ccc(N2CCOCC2)cc1	83%	-4%	10µM*	16%
COc1cc2c(cc1OC)C1(CCCC1)CNC2c1cccc([N+](=O)[O-])c1 (stereo not drawn)	-20%	?	3.3µM*	2%
COc1ccc(Nc2c(-c3ccc(C)cc3)nc3cnccn23)cc1	-5%	0%	-3%	-5%
